Screens deposited in PubChem BioAssay by National Center for Advancing Translational Sciences (NCATS).
In the library only some 12% were active in any assay of this set; here they are far more common.
VP16 counter – Gal4-VP16 reporter inhibition counter-screen. AID 2546. Drosophila S2 Gal4-VP16 UAS-luciferase, luminescence, 20 h. Potency, µM (titrated, usually from 53.6 µM), most hits filed as inhibitors. 3.5% of 310,000 active;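 further: Gal4-VP16 expression switched on by copper sulfate through the metallothionein promoter; nearly all actives have a fitted effect of over 50% in size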
ALDH1A1 inh – blocks purified human ALDH1A1 activity | Purified ALDH1A1, NADH fluorescence, propionaldehyde substrate | AID 1030 | Potency, µM (titrated, usually from 75.3 µM), usual class: inhibitors | P00352 | 7.3% of 220,000 active; active means well fitted inhibition curve with a large enough effect, not every such curve was filed as active; inconclusive means small, poorly fitted or top-dose-only effect, or another doubt; inactive means no such curve, though single readings can be large or run the other way
Sfp PPTase inh – Sfp phosphopantetheinyl transferase inhibition; Potency, µM, most hits filed as inhibitors; AID 1490; Q9F4F7; 3.5% of 310,000 active; Biochemical Sfp PPTase activity, qHTS;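 further: the enzyme is Sfp with the accession as filed and its product quenches rhodamine fluorescence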
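Buffer: 50 mM Hepes-Na pH 7.6, 10 mM MgCl2, 0.01% Nonidet P-40, 0.01% BSA. Enzyme 15 nM, pre-exposed to compound 15 min; substrates then added and fluorescence change tracked over 30 min.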
PLK1 PBD inh – PLK1 (human) polo-box domain binding inhibition; Plk1 PBD binding of FITC phosphopeptide, fluorescence polarization; Potency, µM, hits mostly inhibitors; 2.8% of 360,000 active; AID 720504; further: series mostly up to about 57 µM; nearly all actives have a fitted effect of over 65% in size
Target sequence (P53350 whole entry, looked up, the tested form may be a part): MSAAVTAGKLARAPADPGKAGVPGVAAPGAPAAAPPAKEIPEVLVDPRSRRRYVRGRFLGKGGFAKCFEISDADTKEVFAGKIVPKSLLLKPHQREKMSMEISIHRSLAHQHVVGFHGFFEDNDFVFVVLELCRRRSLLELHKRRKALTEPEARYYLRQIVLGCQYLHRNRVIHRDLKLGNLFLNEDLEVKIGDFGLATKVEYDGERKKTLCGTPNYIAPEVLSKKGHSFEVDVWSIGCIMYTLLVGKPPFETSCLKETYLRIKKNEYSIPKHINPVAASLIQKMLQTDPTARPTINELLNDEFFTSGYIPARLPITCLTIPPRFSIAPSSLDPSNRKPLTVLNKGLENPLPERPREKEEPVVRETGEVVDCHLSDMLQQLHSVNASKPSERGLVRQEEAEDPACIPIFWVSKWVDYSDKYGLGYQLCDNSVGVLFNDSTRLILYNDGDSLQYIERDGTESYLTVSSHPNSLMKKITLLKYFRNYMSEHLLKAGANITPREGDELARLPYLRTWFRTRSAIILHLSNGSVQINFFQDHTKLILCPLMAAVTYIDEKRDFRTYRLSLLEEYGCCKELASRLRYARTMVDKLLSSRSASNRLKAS
RORgamma inh – inhibitors of mouse ROR gamma transcriptional activity | P51450 | Drosophila S2 Gal4-RORgamma UAS-luciferase reporter, 20 h | Potency, µM (series often up to 53.6 µM), most hits filed as inhibitors | 5.4% of 310,000 active | AID 2551; further: nearly all actives have a fitted effect of over 60% in size
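A Gal4/UAS one-hybrid system in insect cells: metallothionein-promoter Gal4–ROR gamma fusion plus Photinus luciferase reporter. Copper sulfate 700 uM final, 20 hr ambient incubation, luminescent detection after 10 min with reagent.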
A number is an active result; i = inactive; ? = inconclusive; nt = not tested or not shown; [ ] = dose if it differs, or a comment. Unless noted, the call rests on the fitted dose curve; in most records, active means well fitted curve in the direction sought with a large enough effect; inconclusive means small, poorly fitted or top-dose-only effect, or another doubt; inactive means no such curve, though single readings can be large; an effect the other way counts as inactive or inconclusive.

SMILES	VP16 counter	ALDH1A1 inh	Sfp PPTase inh	PLK1 PBD inh	RORgamma inh
CCc1cc2c(=O)c(-c3ccc4c(c3)OCCO4)c(C)oc2cc1OS(C)(=O)=O	20µM	4.5µM	i	i	i
Cn1cc([C@]2(O)C(=O)Nc3ccc(OC(F)(F)F)cc32)c2ccccc21	nt	nt	nt	i	nt
Cc1cc(C)cc(NC(=S)N2CCC(c3nc4ccccc4s3)CC2)c1	11µM	?	i	i	4.5µM
CC(=O)Nc1ccc(Nc2nc(C)c([N+](=O)[O-])c(Nc3ccc(NC(C)=O)cc3)n2)cc1	i	i	i	i	?
CCc1c(C)nc2c(-c3ccccc3)c[nH]n2c1=O	nt	nt	i	i	nt
CC(C)(C)c1ccc(/C=C/C(=O)NC2=NCCS2)cc1	4.5µM	i	i	i	2.8µM
O=C(Sc1nnc(-c2ccccc2)o1)N1c2ccccc2Sc2ccccc21	?	22.4µM	i	67µM	?
CC(c1ccccc1)C1CC(=O)N(Cc2ccco2)C1=O (stereo not given)	i	8.9µM	22µM	i	i
Cc1cccc(/C(N)=N/OC(=O)c2ccc3c(c2)OCO3)c1	?	i	i	i	10µM
COc1ccc(-c2nc(CS(=O)CC(=O)NCc3ccc4c(c3)OCO4)c(C)o2)cc1 (stereo not given)	i	?	i	i	11µM
O=C(O)c1ccccc1C(=O)Nc1ccc(Oc2ccccc2)cc1	i	i	i	i	i
COc1cc(C)c(CNc2cc(C)cc(C)c2)cc1C	i	i	i	i	i
COC(=O)[C@H]1C[C@@]2(O)CN(S(=O)(=O)c3ccc(C)cc3)C[C@@]2(OC(=O)NC2CCCC2)C[C@H]1C(=O)OC	nt	nt	nt	i	nt
CCS(=O)(=O)Nc1cccc(C2=NN(S(=O)(=O)c3ccccc3)C(c3cccs3)C2)c1 (stereo not given)	i	?	i	i	i
CCCCC(=O)NC(c1ccccc1OC)c1ccc2cccnc2c1O (stereo not given)	4.5µM	nt	i	i	5.6µM
Brc1ccc(-c2nn3c(-c4ccccn4)nnc3s2)o1	i	?	8.91µM	i	i
Cc1ccc(S(=O)(=O)NCc2ccc(C(=O)N3CCN(c4ccc([N+](=O)[O-])cc4)CC3)cc2)cc1	i	nt	i	i	?
c1csc(C(c2nnnn2C2CCCCC2)N2CCCC3(CCCCC3)C2)c1 (stereo not given)	i	7.94µM	i	i	i
CC(C)[C@H](NC(=O)c1c(F)cccc1F)C(=O)OCC(=O)NNC(=O)c1ccccc1	nt	nt	nt	i	nt
Cc1csc(NC(=O)CSc2nc3[nH]ncc3c(=O)[nH]2)n1	i	i	i	21.2µM	i
C=CC(C)(O)CC/C=C(\C)CCC=C(C)C (stereo not given)	i	i	i	nt	i
CCN=C(Nc1ccc2c(c1)OCO2)SC1CC(=O)N(c2ccccc2F)C1=O (stereo not given)	i	18µM	i	i	i
CCn1c(CSc2nc(C)cs2)nc2cc(S(=O)(=O)N(C)C)ccc21	i	?	i	27µM	i
O=C(Nc1ccc(S(=O)(=O)Nc2nccs2)cc1)c1cccc(N2C(=O)c3ccccc3C2=O)c1	i	7.08µM	i	i	i
Cc1csc(=O)n1CC(=O)OC(C)C(=O)Nc1ccc(N(C)C)cc1 (stereo not given)	nt	nt	nt	i	nt
SMILES	VP16 counter	ALDH1A1 inh	Sfp PPTase inh	PLK1 PBD inh	RORgamma inh
COc1ccc(/C=C/C(=O)c2cccs2)c(OC)c1	35µM	?	?	nt	13µM
CC(=O)c1ccc(NC(=S)N2CCN(c3ccccn3)CC2)cc1	i	nt	i	i	i
Cc1cccc(NC(=O)CSc2nnc(C)n2Cc2ccccc2)c1	i	i	i	i	i
COc1cccc(/C=N\NC(=O)Cn2nnc3ccccc32)c1O	3.2µM	i	i	i	1.3µM
N/C(=N\OC(=O)/C=C/c1ccccc1Cl)c1cccnc1	i	nt	i	i	i
Cc1scc(C(=O)NCc2ccco2)c1-c1ccccc1	i	?	?	i	i
CCOc1ccc(S(=O)(=O)NCCN2CCOCC2)c2ccccc12	i	i	79µM	i	i
COc1ccc(-c2nn3c(C4CCCCC4)nnc3s2)cc1OC	i	13µM	?	21µM	i
O=C(CC12CC3CC(CC(C3)C1)C2)NCc1ccccc1	i	nt	i	i	i
CCCCNC(=S)NNC(=O)c1csc(C)c1CC	i	i	i	i	2.8µM
O=c1[nH][nH]c(C(F)(F)F)c1C=Nc1ccccc1	i	i	i	i	i
COCCn1c(=O)c(-c2cccc(C#N)c2)nc2cnc(N3CCN(C)CC3)nc21	i	?	i	nt	i
CCn1c(SCC(=O)NNC(=S)Nc2ccccc2)nnc1-c1ccc(Cl)cc1	1.3µM	i	i	i	4µM
CC1=CSC2=NC(=O)/C(=C\c3cccn3-c3ccccc3)C(=N)N12	i	22µM	10µM	i	i
COc1ccc(C)cc1NC(=O)C(NC(=O)c1cc(OC)c(OC)c(OC)c1)C(C)C (stereo not given)	i	i	i	30µM	i
Cn1cnnc1SC1CCCCC1NS(=O)(=O)c1ccccc1 (stereo not given)	i	7.9µM	i	i	i
Cc1ccc(COn2c(-c3ccc(Cl)cc3Cl)nc3ncccc32)cc1	i	18µM	i	i	i
O=C(c1ccccc1)c1c[nH]c(C(=O)NNc2ccccc2)c1	i	22.4µM	i	?	?
COc1cc(-c2noc(C)c2C(=O)NCCCN2CCOCC2)cc(OC)c1OC	nt	nt	nt	i	nt
O=C(O)/C=C\C(=O)Nc1cc(O)ccc1[N+](=O)[O-]	i	nt	i	?	i
C/C(=N\NC(=O)C1CCCC1)c1ccc(Cl)cc1	?	nt	i	i	?
FC(F)(F)c1ccccc1-c1ccc2ncnc(NC3CC3)c2c1	?	i	i	nt	i
Oc1nc(-c2ccc(Br)cc2)n2ccncc12	i	i	56.2µM	i	i
COc1ccccc1N1CCN(C(=O)CN(C)S(=O)(=O)c2ccc(C)cc2)CC1	nt	nt	nt	i	nt
Cc1ccc([N+](=O)[O-])c(NC(=O)COC(=O)CCNS(=O)(=O)c2cccs2)c1C	nt	nt	nt	i	nt
SMILES	VP16 counter	ALDH1A1 inh	Sfp PPTase inh	PLK1 PBD inh	RORgamma inh
CCC(c1nnnn1CC1CCCO1)N(CCN1CCOCC1)Cc1cc2cc(C)ccc2[nH]c1=O (stereo not given)	i	?	45µM	i	i
CCN(CC)S(=O)(=O)c1ccc(F)cc1	i	i	i	i	i
CCCS(=O)(=O)N1CCN(C2Cc3ccccc3C2)CC1	i	nt	89.1µM	i	i
COc1cccc(C(=O)Nc2nnc(-c3ccc(F)cc3)o2)c1	1.78µM	nt	i	i	5.01µM
CC(C)(C)c1ccc(C(=O)NCC(=O)OCC(=O)N2CCCC2)cc1	nt	nt	nt	i	nt
CCN(CC)CCNC(=O)c1ccc(NC(=O)c2cn(-c3ccc(F)cc3)nc2-c2cccc(OC)c2)cc1	?	nt	50.1µM	i	?
Cc1ccc(OCC(=O)Nc2ccncc2)c(C)c1	16µM	nt	i	i	i
COc1cccc(CNC(=O)[C@@H]2CCCN2C(=O)[C@@H]2CCCN2S(=O)(=O)c2ccc(OC)c(C)c2)c1	nt	nt	nt	i	nt
